Experimental data reported in the supplement of paper PMC9262897, “Low-cost anti-mycobacterial drug discovery using engineered E. coli” (Nature Communications, 2022).
Structures can show the parent of a compound that is named as a salt. ± gives the standard deviation of the averaged measurements.

The compounds below were run on E. coli TESEC Mtb Alr (assay: growth (OD600 after 10 h); higher = more growth (less inhibition)). Settings: arabinose 10000000 nM; compound 0.1 mM; raw OD600 reference: median of DMSO wells […], cell-free background 0.052.
Procedure: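 TESEC Mtb Alr E. coli (ΔaraC ΔtolC ΔentC Δalr ΔdadX, arabinose-inducible Mtb Alr) or the Alr+ wild-type control strain, grown in defined M9-fructose medium without D-alanine in 96-well plates with Prestwick library compounds at 0.1 mM and 1% DMSO. Low Alr induction is 0.1 µM arabinose and high induction is 10 mM arabinose.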

SMILES | growth
COc1cc(C(=O)NS(=O)(=O)c2ccccc2C)ccc1Cc1cn(C)c2ccc(NC(=O)OC3CCCC3)cc12 [Zafirlukast] | 0.215 ± 0.024
NNc1nncc2ccccc12 [Hydralazine hydrochloride] | 0.304 ± 0.018
Nc1c2c(nc3ccccc13)CCCC2O (racemic) [Hydroxytacrine maleate (R,S)] | 0.352 ± 0.0099
CCN(CC)CCOC(=O)C1(C2CCCCC2)CCCCC1 [Dicyclomine hydrochloride] | 0.11 ± 0.003
O=C(Oc1cccc2cccnc12)c1ccccc1 [Benzoxiquine] | 0.281 ± 0.01
O=C1CC2(CCCC2)CC(=O)N1CCCCN1CCN(c2ncccn2)CC1 [Buspirone hydrochloride] | 0.346 ± 0.011
CCN(CC)C(=O)C1(c2ccccc2)CC1CN (stereo not given) [Milnacipran hydrochloride] | 0.322 ± 0.0073
CCN(CC)CC#CCOC(=O)C(O)(c1ccccc1)C1CCCCC1 (stereo not given) [Oxybutynin chloride] | 0.145 ± 0.025
C[C@]12C=CC(=O)C=C1CC[C@H]1[C@@H]3C[C@@H](O)[C@](O)(C(=O)CO)[C@@]3(C)C[C@H](O)[C@@]12F [Triamcinolone] | 0.306 ± 0.03
O=C(CCCCC(=O)Nc1c(I)cc(I)c(C(=O)O)c1I)Nc1c(I)cc(I)c(C(=O)O)c1I [Iodipamide] | 0.346 ± 0.014
CCN(CCO)CCCC(C)Nc1ccnc2cc(Cl)ccc12 (stereo not given) [Hydroxychloroquine sulfate] | 0.354 ± 0.017
Cc1ccsc1/C=C/C1=NCCCN1C [Morantel tartrate] | 0.259 ± 0.17
Cc1noc(NS(=O)(=O)c2ccc(N)cc2)c1C [Sulfisoxazole] | 0.313 ± 0.019
C=CCOc1ccccc1OCC(O)CNC(C)C (stereo not given) [Oxprenolol hydrochloride] | 0.357 ± 0.0083
CCOc1ccc2c(c1)C(C)=CC(C)(C)N2 [Ethoxyquin] | 0.167 ± 0.068
CC1Cc2ccccc2N1NC(=O)c1ccc(Cl)c(S(N)(=O)=O)c1 (stereo not given) [Indapamide] | 0.336 ± 0.018
CCC(=O)OCC(=O)[C@@]1(OC(=O)CC)[C@H](C)C[C@H]2[C@H]3[C@H]([C@@H](O)C[C@@]21C)[C@@]1(C)C=CC(=O)C=C1C[C@H]3Cl [Alclometasone dipropionate] | 0.241 ± 0.04
Cc1scc2c1N(C(=O)CN1CCN(C)CC1)c1ccccc1NC2=O [Telenzepine dihydrochloride] | 0.338 ± 0.0097
O=C1CC[C@@H](C(=O)N2CSC[C@H]2C(=O)O)N1 [Pidotimod] | 0.335 ± 0.0057
CCC1NC(=O)c2cc(S(N)(=O)=O)c(Cl)cc2N1 (stereo not given) [Quinethazone] | 0.354 ± 0.022

SMILES | growth
CN1CCCN(C(c2ccccc2)c2ccc(Cl)cc2)CC1 (stereo not given) [Homochlorcyclizine dihydrochloride] | 0.118 ± 0.018
C1N2CN3CN1CN(C2)C3 [Methenamine] | 0.376 ± 0.0071
CC(C)(O/N=C(\C(=O)N[C@@H]1C(=O)N2C(C(=O)[O-])=C(C[n+]3ccccc3)CS[C@H]12)c1csc(N)n1)C(=O)O [Ceftazidime pentahydrate] | 0.0727 ± 0.0092
CC(C(O)c1ccc(O)cc1)N1CCC(Cc2ccccc2)CC1 (stereo not given) [Ifenprodil tartrate] | 0.312 ± 0.0043
CCN(CC)CCNC(=O)c1ccc(N)cc1 [Procainamide hydrochloride] | 0.364 ± 0.0095
CC[C@H]1OC(=O)[C@H](C)[C@@H](O[C@H]2C[C@@](C)(OC)[C@@H](O)[C@H](C)O2)[C@H](C)[C@@H](O[C@@H]2O[C@H](C)C[C@H](N(C)C)[C@H]2O)[C@](C)(O)C[C@@H](C)CN(C)[C@H](C)[C@@H](O)[C@]1(C)O [Azithromycin] | 0.05133 ± 0.00015
OC(CCN1CCCCC1)(c1ccccc1)C1CCCCC1 (stereo not given) [Trihexyphenidyl-D,L Hydrochloride] | 0.324 ± 0.024
CN1C(C(=O)Nc2ccccn2)=C(O)c2ccccc2S1(=O)=O [Piroxicam] | 0.259 ± 0.016
c1ccc(CN(CC2=NCCN2)c2ccccc2)cc1 [Antazoline hydrochloride] | 0.364 ± 0.015
CCCc1nc2c(C)cc(-c3nc4ccccc4n3C)cc2n1Cc1ccc(-c2ccccc2C(=O)O)cc1 [Telmisartan] | 0.337 ± 0.018
Nc1nc(F)nc2c1ncn2[C@@H]1O[C@H](CO)[C@@H](O)[C@@H]1O [Fludarabine] | 0.31 ± 0.004
CN1CCOC(c2ccccc2)c2ccccc2C1 (stereo not given) [Nefopam hydrochloride] | 0.327 ± 0.021
NCCCC(O)(P(=O)(O)O)P(=O)(O)O [Alendronate sodium] | 0.204 ± 0.023
Clc1ccccc1C(c1ccccc1)(c1ccccc1)n1ccnc1 [Clotrimazole] | 0.0569 ± 0.00059
O=C1c2cccc(O)c2C(=O)c2c(O)cccc21 [1,8-Dihydroxyanthraquinone] | 0.218 ± 0.013
CC(N/C(=N\C#N)Nc1ccncc1)C(C)(C)C (stereo not given) [Pinacidil] | 0.359 ± 0.036
COc1ccc2c(c1)c(CC(=O)OCC(=O)O)c(C)n2C(=O)c1ccc(Cl)cc1 [Acemetacin] | 0.183 ± 0.012
O=C(O)c1ccccc1C(=O)Nc1ccc(S(=O)(=O)Nc2nccs2)cc1 [Phthalylsulfathiazole] | 0.333 ± 0.0071
c1ccc2c(c1)CCCC2C1=NCCN1 (stereo not given) [Tetrahydrozoline hydrochloride] | 0.343 ± 0.01
Cc1nnc(NS(=O)(=O)c2ccc(N)cc2)s1 [Sulfamethizole] | 0.33 ± 0.011
